Results: PubChem BioAssay AID624331 (National Center for Advancing Translational Sciences (NCATS), 2012)
Records with an inconclusive call do not appear. A number with no mark means an inactive call. Calls of active or inactive are those of the source. Calls come from the whole dose curve; as a rule, active = well fitted activation curve with a large enough effect; inconclusive = small, poorly fitted or top-dose-only effect; inactive = no such curve, though single readings can be large or run the other way.

Experiment: qHTS assay for re-activators of p53 using a Luc reporter: Hit Validation with no p53 Expressed; for activity change, positive = activation: 0% is about no effect
Settings: p53-null cells, luciferase reporter counter-screen; series mostly up to 46.1 µM; activity change, positive = activation: at the top concentration
Excerpt: The p53 tumor suppressor plays a key role in suppression of tumorigenesis and in human carcinogenesis. It is frequently found inactivated in human cancers, mainly by point mutation. These point mutations are found in a wide variety of human cancers and a majority of them affect the DNA binding domain of the protein. The point mutations either alter native p53 conformation or abolish DNA contact. Additionally, cancer cells with p53 mutations are more resistant to chemo-radiation therapies.
This counter screen was run against the hits identified from the primary screen. It uses a cell line that was not transfected with p53. Compounds that show activity in this counter screen show unspecific activation of the assay system and are excluded from further consideration.
NIH Chemical Genomics Center [NCGC]
NIH Molecular Libraries Probe Production Centers Network [MLPCN]
Assay Provider (PI): Yi Sung, University of Michigan at Ann Arbor
5ul of 1000 cells per well are dispensed in all wells except column 4, into white solid-bottom TC-treated Kalypsys plates. The cells are kept in Opti-MEM and supplemented with 10% FBS and dispensed using a Multidrop (Thermo). Then using the Kalypsys pin-tool, 23nl of compounds are pinned. The compounds are starting concentration at 10mM, with 1:5 dilution, 4 points, and the control compound nocodazole is pinned in column 1 at 25mM, 1:3 dilution, in duplicate, 25mM nocodazole is pinned in column 2. Please note, all concentrations are working concentrations. 5ul of 1pM purified luciferase enzyme is dispensed using the Kalypsys dispenser in column 4. Plates are incubated for 24 hrs at 37 deg C, 5% CO2, and 95% humidity. Then 4ul of the detection reagent Amplite (ABD Bioquest) is added using the Kalypsys dispenser. Plates are incubated for 10 min at ambient room temperature and are then read on the ViewLux (Perkin Elmer) using a clear filter for a luminescent read-out.
Potency is the fitted concentration of half-maximal effect.

In order of rising “activity change, positive = activation” value:
1. Cc1ccc2nc(-c3ccc(NC(=O)COC(=O)c4ccc(Br)o4)cc3)sc2c1  -74.3%
2. O=S(=O)(CCOc1ccccc1)c1nc2ccccc2[nH]1  -63.1%
3. C=CCSC1=N/C(=C\c2cc(OCC)c(OC(C)=O)c([N+](=O)[O-])c2)C(=O)S1  -60.9%
4. CCOC(=O)c1cc(-c2ccccc2)sc1NC(=O)CC  -51.7%
5. O=C1/C(=C/Nc2ccc3c(c2)OCO3)CCc2ccccc21  -43.5%
6. Cc1ccc(C(=O)N/N=C2\CCc3ccccc32)c(C)c1  -37.4%
7. Cc1ccc(/C=C2\SC(=S)N(CCCC(=O)Nc3nccs3)C2=O)cc1  -34.4%
8. CC(C)c1ccc(C(O)c2nc3ccccc3n2C)cc1 (stereo not given)  -33.7%
9. O=C(CSc1nnnn1C1CCCCC1)NCCc1ccccc1  -22.1%
10. O=C(Nc1ccc(Cl)cc1)Nc1nnc(SCc2ccccc2)s1  -21.5%
11. C=CCn1c(C)cc(C(=O)COC(=O)c2ccc(N)c([N+](=O)[O-])c2)c1C  -12.9%
12. Fc1ccc(CCNC(=S)Nc2ccc(F)cc2)cc1  -12.1%
13. CCOC(=O)c1[nH]c(C)c(C(=O)NCCC2=CCCCC2)c1C  -12%
14. CCOc1ccc(/C=N/NC(=O)CN2CCSCC2)cc1  -8.87%
15. O=C(NCCN1CCCCC1)Nc1cccc(C(F)(F)F)c1  -5.59%
16. COc1ccc(C(=O)N=c2nc3ccccn3s2)cc1  7.05%
17. Clc1ccc(OCc2nc(-c3ccccn3)n[nH]2)cc1  7.13%
18. CCCCc1ccc(NC(=S)Nc2ccc(Nc3ccc(OC)cc3)cc2)cc1  11.1%
19. CC1CCCN(C(=O)CN2C(=O)c3ccccc3S2(=O)=O)C1 (stereo not given)  13.4%
20. COc1ccc(-c2nnc(SCC(=O)/C(C#N)=C(\C)N)o2)cc1  13.7%
21. COc1cccc(C(=O)c2sc(NC(C)C)nc2N)c1  16.8%
22. O=C(Nc1ccccc1Br)c1ccc(OC(=S)N2CCOCC2)cc1  17%
23. O=C(O)CCCC(=O)NCCc1ccncc1  18.6%
24. N#C/C(=C\c1ccc(OCc2ccc(Br)cc2)cc1)C(=O)Nc1cccc(C(=O)O)c1  25.2%
25. NNc1nc(-c2ccccc2)nc2sc3c(c12)CCCC3  29.2%
26. N#Cc1cnc(Oc2ccc(Cl)cc2)nc1N  31%
27. Cc1ccc(-c2cc(-c3ccccc3Cl)[nH]n2)c(O)c1  32.1%
28. CN(C)/C=N/c1cnc(C(=O)c2ccc(Cl)cc2)n1C  33.5%
29. Cc1nc(NCCc2ccccc2)c2nnn(Cc3ccccc3Cl)c2n1  34.4%
30. Fc1ccccc1OCCSc1nnnn1-c1ccccc1  40.7%
31. COc1ccc(-c2csc(NCc3ccco3)n2)cc1C  49%
32. C1=C(CCNc2ncnc3nc[nH]c23)CCCC1  52.6%
33. Cc1cccc(C(=O)OCC(=O)N2CCCCCC2)c1O  55.7%
34. O=C(NCCC1=CCCCC1)c1ccc([N+](=O)[O-])cc1  64.3%
35. CC(C)[C@H](NC(=O)c1ccc(Cl)cc1Cl)C(=O)NNc1cccc(C(=O)O)c1  73.4%
36. CCOC(=O)c1c(NC(=O)CN2CCCc3ccccc32)sc(C)c1C  75.3%
37. Cc1ccc(CNc2cc(C(=O)O)ccc2Cl)s1  86%
38. Cc1nn(-c2ccccc2)c(N)c1Sc1ccc([N+](=O)[O-])cc1  89.5%

With `Cc1cc(C(=O)COC(=O)c2ccc(O)cc2)c(C)n1CC(F)(F)F` the Potency was 20.6 µM (active).
With `CC(=O)c1ccc(N2Cc3ccccc3C2=NC(=O)c2cccs2)cc1` the Potency was 10.3 µM (active).
